These results are taken from PubChem BioAssay (Tox21).

Assay [1] in a line: A CellTox Green Cytotoxicity Assay to monitor cytotoxicity in HEK293 cells - 40 hour (AID 1224871). Also: nearly all actives have a fitted effect of over 45% in size. Also: potency is read from the fitted curve at half-maximal effect. A digest of the protocol: (§1)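 Tox21 screen in HEK293: membrane-impermeant cyanine dye fluoresces on binding dead-cell DNA; compound pinned 5 h post-seeding, plates held at 37 C, signal read repeatedly through 40 h.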
Assay [2] in a line: qHTS RealTime-Glo MT Cell Viability Assay in HEK293 cells - 16 hour (AID 1224872). Also: nearly all actives have a fitted effect of over 50% in size. Also: potency is read from the fitted curve at half-maximal effect. A digest of the protocol:
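HEK293 cells seeded with NanoLuc/prosubstrate reagent, rested 5 h at 37 C, then dosed and kept at 37 C up to 40 h. Nonlytic real-time luminescence from viable cells read at 0, 8, 16, 24, 32 and 40 h.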
On the technique in general: In qHTS, concentration-response curves come from the screen itself.

Assay [3] can be described thus: qHTS RealTime-Glo MT Cell Viability Assay in HepG2 cells - 8 hour (AID 1224873). Also: nearly all actives have a fitted effect of over 55% in size. Also: potency is read from the fitted curve at half-maximal effect. The gist of the method:
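HepG2 cells (600/well) mixed with RealTime-Glo MT reagent, settled 5 h at 37 C/5% CO2 before compound addition. Nonlytic NanoLuc luminescence from viable-cell prosubstrate reduction read repeatedly during 40 h treatment at 37 C.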

Assay [4] can be described thus: qHTS RealTime-Glo MT Cell Viability Assay in HEK293 cells - 40 hour (AID 1224874). Also: nearly all actives have a fitted effect of over 50% in size. Also: potency is read from the fitted curve at half-maximal effect. To be noted: RealTime-Glo luminescence; max response: stronger effect = lower value. The gist of the method: (§2)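 HEK293 + NanoLuc + prosubstrate, 600 cells/well; 5 h, 37 C/5% CO2; compound 23 nL in DMSO by pintool; 37 C; luminescence read at 0, 8, 16, 24, 32 and 40 h time points.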
A short description of assay [5]: A CellTox Green Cytotoxicity Assay to monitor cytotoxicity in HEK293 cells - 24 hour (AID 1224875). Also: series mostly up to about 77 µM; nearly all actives have a fitted effect of over 45% in size. A digest of the protocol:
as §1

The nature of assay [6]: A CellTox Green Cytotoxicity Assay to monitor cytotoxicity in HepG2 cells - 16 hour (AID 1224876). Also: nearly all actives have a fitted effect of over 45% in size. Also: potency is read from the fitted curve at half-maximal effect. A digest of the protocol: (§3)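 Measurements at 0, 8, 16, 24, 32 and 40 h of treatment captured CellTox Green fluorescence in HepG2 cells that had been co-plated with reagent and preincubated 5 h at 37 C/5% CO2.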
Assay [7] in a line: qHTS RealTime-Glo MT Cell Viability Assay in HepG2 cells - 32 hour (AID 1224877). Also: nearly all actives have a fitted effect of over 55% in size. Also: potency is read from the fitted curve at half-maximal effect. The gist of the method:
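HepG2 cells (600/well) were dispensed with RealTime-Glo reagents, incubated 5 h at 37 °C, then treated with compounds in DMSO for up to 40 h. Nonlytic NanoLuc luminescence reflecting viable cells was read at each stated time point.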

The nature of assay [8]: A CellTox Green Cytotoxicity Assay to monitor cytotoxicity in HepG2 cells - 24 hour (AID 1224878). Also: nearly all actives have a fitted effect of over 45% in size. Also: potency is read from the fitted curve at half-maximal effect. The gist of the method: as §3
A short description of assay [9]: A CellTox Green Cytotoxicity Assay to monitor cytotoxicity in HepG2 cells - 40 hour (AID 1224879). Also: nearly all actives have a fitted effect of over 40% in size. Also: potency is read from the fitted curve at half-maximal effect. A digest of the protocol:
as §3

A short description of assay [10]: qHTS RealTime-Glo MT Cell Viability Assay in HEK293 cells - 0 hour (AID 1224880). A digest of the protocol:
as §2

Values joined by “and” are separate entries in the source; they are usually repeats but may differ in a detail not shown here. Equal values may be shown once. Records with an inconclusive call do not appear. Where a structure was tested more than once in an assay, its records may differ in their call. Active and inactive are the calls of the source. Calls follow the shape of the dose curve; as a rule, active = well fitted curve in the direction sought with a large enough effect in the repeat runs; inconclusive = weak or mixed curves; inactive = no such curve, though single readings can be large; an effect the other way counts as inactive or inconclusive.
% is scaled to controls: 0 for no effect and ±100 for the full control effect.

Regarding `CCCNCCC`, the Potency result in assay [1], in assay [2], in assay [3], in [5], in assay [6] and in assay [7] was “inactive” each time. Moreover, the Potency entry in [8], in [9] and in assay [10] was “inactive” in each case. Further, in assay [4], the max response was -5.51% (inactive).
`S=c1nccc[nH]1`: the Potency entry in assay [1], in assay [2], in assay [3], in assay [5], in [6] and in [7] was “inactive” throughout. Further, the Potency result in assay [8], in assay [9] and in assay [10] was “inactive” in each case. The max response in assay [4] is 13.6% (inactive).
As to `Nc1ccc(Oc2ccc(Cl)cc2)cc1`, the Potency result in [1], in assay [3], in [5], in [6], in assay [7] and in assay [8] was “inactive” in each case. Further, the Potency result in [9] and in [10] was “inactive” in each case. Moreover, the Potency in assay [2] and in assay [4] was 21.4 µM (active) throughout.
Turning to `C=Cc1cccc(C)c1`, the Potency result in assay [1], in assay [2], in assay [3], in [5], in assay [6] and in assay [7] was “inactive” throughout. Also, the Potency result in [8], in assay [9] and in assay [10] was “inactive” each time. For the same molecule, the max response in assay [4] is -2.09% (inactive) and 3.82% (inactive).
With `Nc1nc2c(ncn2COCCO)c(=O)[nH]1`, the Potency entry in [1], in [2], in assay [3], in assay [5], in assay [6] and in [7] was “inactive” each time. The Potency result in assay [8], in [9] and in assay [10] was “inactive” each time. The max response in assay [4] was 0.456% (inactive).
With `Clc1ccnc(Cl)n1`, the Potency result in [1], in assay [2], in assay [3], in [5], in [6] and in assay [7] was “inactive” in each case. For the same molecule, the Potency entry in assay [8], in assay [9] and in assay [10] was “inactive” each time. In addition, in assay [4], the max response is 11.8% (inactive).
`COC(C)=O`: the Potency result in assay [1], in assay [2], in assay [3], in [5], in [6] and in assay [7] was “inactive” each time. The Potency entry in [8], in assay [9] and in assay [10] was “inactive” each time. Moreover, the max response in assay [4] is -13.9% (inactive).
`O=C(O)Cc1ccc2c(c1)C(=O)c1ccccc1CO2`: the Potency entry in assay [1], in [2], in assay [3], in assay [5], in [6] and in assay [7] was “inactive” throughout. In addition, the Potency entry in assay [8], in assay [9] and in assay [10] was “inactive” throughout. Further, the max response in assay [4] is 1.5% (inactive).
`COC(=O)c1ccccc1OC`: the Potency entry in [1], in assay [2], in assay [3], in assay [5], in assay [6] and in [7] was “inactive” each time. For the same molecule, the Potency entry in assay [8], in assay [9] and in assay [10] was “inactive” each time. Also, the max response in [4] is 2.19% (inactive).
As to `CC(=O)Oc1cc2c(s1)CCN(C(C(=O)C1CC1)c1ccccc1F)C2` (stereo not given), the Potency result in assay [1], in assay [2], in assay [3], in assay [5], in assay [6] and in assay [7] was “inactive” each time. In addition, the Potency entry in assay [8], in assay [9] and in [10] was “inactive” throughout. In addition, in assay [4], the max response is -4.77% (inactive).
With `CC(CCc1ccccc1)NCC(O)c1ccc(O)c(C(N)=O)c1` (stereo not given), the Potency entry in assay [1], in assay [2], in assay [3], in [5], in assay [6] and in assay [7] was “inactive” throughout. Besides, the Potency entry in [8], in assay [9] and in [10] was “inactive” throughout. In addition, in [4], the max response was 0.74% (inactive).
Take `CCOC(=O)NNc1ccc(N(CC)CC(C)O)nn1` (stereo not given): the Potency entry in [1], in [2], in assay [3], in assay [5], in [6] and in [7] was “inactive” throughout. Moreover, the Potency entry in [8], in assay [9] and in assay [10] was “inactive” each time. Besides, in [4], the max response is 7.18% (inactive).
`O=S(=O)(O)c1ccccc1/C=C/c1ccc(-c2ccc(/C=C/c3ccccc3S(=O)(=O)O)cc2)cc1`: the Potency result in [1], in [2], in [3], in [5], in [6] and in assay [7] was “inactive” throughout. In addition, the Potency entry in [8], in [9] and in assay [10] was “inactive” each time. The max response in [4] was 3.02% (inactive).
Turning to `Nc1nc(-c2ccccc2)cs1`, the Potency entry in assay [1], in assay [2], in assay [3], in assay [5], in [6] and in [7] was “inactive” throughout. The Potency entry in assay [8], in assay [9] and in assay [10] was “inactive” in each case. Also, the max response in [4] was -6.02% (inactive).
`CC(CO)Oc1ccccc1` (stereo not given): the Potency entry in [1], in assay [2], in assay [3], in [5], in assay [6] and in assay [7] was “inactive” in each case. The Potency entry in assay [8], in assay [9] and in [10] was “inactive” each time. Further, the max response in assay [4] is -11% (inactive).
Turning to `OCC(F)(F)F`, the Potency result in assay [1], in assay [2], in assay [3], in [5], in [6] and in [7] was “inactive” each time. The Potency entry in assay [8], in [9] and in [10] was “inactive” in each case. Further, the max response in assay [4] was 19.1% (inactive).
Regarding `Cc1ccc(C)cc1`, the Potency result in assay [1], in assay [2], in [3], in [5], in assay [6] and in assay [7] was “inactive” throughout. The Potency result in assay [8], in assay [9] and in assay [10] was “inactive” in each case. In addition, the max response in [4] is 12.3% (inactive).
As to `CN(C)Cc1ccccc1O`, the Potency result in assay [1], in assay [2], in [3], in [5], in [6] and in assay [7] was “inactive” in each case. The Potency result in [8], in [9] and in [10] was “inactive” in each case. Besides, the max response in assay [4] was 3.13% (inactive).
On to `CN(C)c1ccc(C(=C2C=CC(=[N+](C)C)C=C2)c2ccc(N(C)C)cc2)cc1`, for which the Potency in [1] is 21.9 µM (active) and 21.3 µM (active); in [2], 6.88 µM (active) and 19.5 µM (active) and 7.56 µM (active); in [3], 19.4 µM (active) and 24.5 µM (active); in assay [4] it was 1.73 µM (active) and 4.9 µM (active) and 1.69 µM (active); in [6], 10.9 µM (active) and inactive; in assay [7], 30.7 µM (active) and 24.5 µM (active) and 21.3 µM (active). Further, the Potency in assay [8] was 10.9 µM (active) and 12.3 µM (active) and 19 µM (active); in assay [9] it was 10.9 µM (active) and 12.3 µM (active) and 21.3 µM (active). The Potency entry in assay [5] and in assay [10] was “inactive” throughout.
